Reference: PubChem BioAssay AID376 (PDSP, 2006)
The campaign covered roughly 2,000 compounds. About 250 (12%) were called active. This excerpt belongs to a sample that is enriched for actives. Unmarked numbers belong to inactive results. No stated cut-off is given here; in the data, active means hERG blockade below about -20% or above about 20%; inactive means in between.

target: Voltage-gated inwardly rectifying potassium channel KCNH2 (Homo sapiens) (UniProt Q12809); experiment: modulators of KCNH2 ion channel function, cellular (AID 376); conditions: hERG-expressing cells, channel activity single-concentration screen; concentration not given here;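 further: 0% = buffer alone and 100% = reference blocker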
Sequence (Q12809 whole entry, looked up): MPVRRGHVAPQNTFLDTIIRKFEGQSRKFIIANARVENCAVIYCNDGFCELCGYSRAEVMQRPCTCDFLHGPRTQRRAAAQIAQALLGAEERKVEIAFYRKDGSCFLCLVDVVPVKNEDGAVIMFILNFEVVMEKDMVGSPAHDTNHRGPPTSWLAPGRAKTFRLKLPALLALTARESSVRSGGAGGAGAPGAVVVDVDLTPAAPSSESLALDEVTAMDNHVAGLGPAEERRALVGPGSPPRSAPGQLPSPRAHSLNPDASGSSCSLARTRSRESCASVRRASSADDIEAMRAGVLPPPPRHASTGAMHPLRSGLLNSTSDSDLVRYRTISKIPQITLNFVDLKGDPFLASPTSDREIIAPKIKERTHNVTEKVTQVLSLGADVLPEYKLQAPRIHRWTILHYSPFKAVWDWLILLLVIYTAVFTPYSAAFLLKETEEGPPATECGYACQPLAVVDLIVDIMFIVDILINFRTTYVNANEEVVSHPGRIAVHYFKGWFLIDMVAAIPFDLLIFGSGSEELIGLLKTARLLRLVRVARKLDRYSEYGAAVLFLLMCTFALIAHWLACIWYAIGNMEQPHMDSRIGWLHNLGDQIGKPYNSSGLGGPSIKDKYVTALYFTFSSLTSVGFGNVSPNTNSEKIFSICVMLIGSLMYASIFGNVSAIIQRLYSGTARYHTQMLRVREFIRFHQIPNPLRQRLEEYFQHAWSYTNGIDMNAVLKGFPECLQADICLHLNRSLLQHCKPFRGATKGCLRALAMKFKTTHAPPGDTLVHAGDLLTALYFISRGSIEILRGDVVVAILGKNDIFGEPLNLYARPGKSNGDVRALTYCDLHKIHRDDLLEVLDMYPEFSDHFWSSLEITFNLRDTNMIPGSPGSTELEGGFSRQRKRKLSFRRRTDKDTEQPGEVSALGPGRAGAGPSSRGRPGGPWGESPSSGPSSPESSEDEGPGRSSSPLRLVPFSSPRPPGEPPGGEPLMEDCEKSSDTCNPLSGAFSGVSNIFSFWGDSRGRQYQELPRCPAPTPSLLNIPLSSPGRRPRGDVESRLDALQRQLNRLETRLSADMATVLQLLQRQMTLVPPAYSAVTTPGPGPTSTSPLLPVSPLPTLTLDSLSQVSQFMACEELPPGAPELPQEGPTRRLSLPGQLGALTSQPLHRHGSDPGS

SMILES	hERG blockade
c1ccc(C[N+]23CN4CN(CN(C4)C2)C3)cc1	-14.9%
N=C(N)n1cc(C=NN=C(N)N)cn1	47.3% (active)
NC1(P(=O)(O)O)CCCCC1	-4.89%
[N-]=[N+]=CC(=O)CCC(N)C(=O)O (configuration not stated)	2.68%
O=C(Nc1cc[c]([Sb](=[O])([OH])[OH])cc1)c1ccccc1	5.03%
COc1cc2c(cc1OC)C13CC[N+]4(C)CC5=CCOC6CC(=O)N2C1C6C5CC34O (configuration not stated)	0.126%
CC(C)CC(=O)CC(O)C(Cl)(Cl)Cl (configuration not stated)	-17%
CC(C)c1ccc(C(c2c(O)c3ccccc3oc2=O)c2c(O)c3ccccc3oc2=O)cc1	15.3%
C(=NCCN1CCOCC1)=NC1CCCCC1	6.97%
C[n+]1c(C=Cc2ccc(O)c3ncccc23)[se]c2ccccc21	24% (active)
CC1C(C)N1CC(O)Cn1ccnc1[N+](=O)[O-] (configuration not stated)	8.14%
CC1=NN(c2ccc(S(=O)(=O)O)cc2C)C(=[OH+])C1N=Nc1cc(S(=O)(=O)[O-])ccc1C(=O)O.[Cr].[OH-] (configuration not stated)	-5.52%
CC1(C)CCC(C)(C)c2c1ccc(O)c2Cc1c(O)ccc2c1C(C)(C)CCC2(C)C	-7.52%
CC(C)CCC1(CCN)C(=O)NC(=O)NC1=O	-21.5% (active)
CC12Cc3cnc(-c4ccccc4)nc3CC1CCC1C2CCC2(C)C1CCC2(C)O (configuration not stated)	6.41%
OC(CN1CC1)C(O)CN1CC1 (configuration not stated)	3.04%
CC(=O)OC1CCC2(C)C(CCC3C2CC(=O)C2(C)C3CC(N3CC3)C2C(C)=O)C1 (configuration not stated)	2.23%
CCOC(=O)C1C(O)CC2c3ccccc3-c3ccccc3C21 (configuration not stated)	-9.9%
O=C(O)CNC(=O)c1ccc([As](=O)(O)O)cc1	-21.5% (active)

SMILES	hERG blockade
CC1OC(OC2CC(O)C3(CO)C4C(O)CC5(C)C(C6=CC(=O)OC6)CCC5(O)C4CCC3(O)C2)C(O)C(O)C1O (configuration not stated)	2.43%
COC(=O)C1C(=O)C(C(=O)OC)C2CCC1N2C (configuration not stated)	-6.77%
COc1cc(O)c2c(O)c3c(c4c2c1C1(C4)C(C)=CCCC1(C)C)C(O)C1(O)CC(=O)C(C(N)=O)=C(O)C1(O)C3=O (configuration not stated)	24.7% (active)
COc1cc2ccccc2c2cc([N+](=O)[O-])oc12	15.9%
Cc1ccc(O)cc1 (tested in a mixture with another compound)	-3.08%
O=C(O)Cc1ccc([N+](=O)[O-])cc1[N+](=O)[O-]	-15.6%
O=C(O)CSCC(=O)O	-1.83%
Cc1ccc(C2(c3ccc(C)c(O)c3C)CCN(C)CC2)c(C)c1O	21.1% (active)
COc1ccc(CC(N)c2ccc(OC)cc2)cc1 (configuration not stated)	16.9%
CC(Br)C(=O)NC(CO)C(=O)O (configuration not stated)	16.5%
COC([CH2][Hg][n]1cnc2c1c(=O)n(C)c(=O)n2C)CN1C(=O)c2ccccc2S1(=O)=O (configuration not stated)	-10.9%
COc1ccc(CC2C(=O)NC(C)C(=O)N(C)C3C(=O)N(C)C(Cc4ccc(O)c(c4)Oc4ccc(cc4)C3O)C(=O)NC(C)C(=O)NC(C)C(=O)N2C)cc1 (configuration not stated)	6.31%
O=c1[nH]cnc2[nH]cc(CN3CCCCC3)c12	1.35%
O=[As](O)(O)c1ccc(N=Nc2ccc(O)cc2)cc1	-7.36%
Cc1cc[c]([Sb]2[O]C(CO)C(C(O)C(O)C(=O)O)[O]2)cc1 (configuration not stated)	-4.77%
COc1cc2c(cc1O)CC1c3c(cc(O)c(OC)c3-2)CCN1C (configuration not stated)	4.49%
CC(c1ccccc1)N1CCN(C(C)c2ccccc2)CC1 (configuration not stated)	2.64%
O=C(O)C[O][Sb][O]CC(=O)O	2.23%
CSCCC(N)P(C)(=O)O (configuration not stated)	-4.74%

SMILES	hERG blockade
NC(=O)c1ccc(C(=O)Nc2ccc([As](=O)(O)O)cc2)cc1	8.1%
CC12CCC(O)CC1CCC1C2CCC2(C)C(C(=O)CC(O)C(F)(F)F)CCC12 (configuration not stated)	-1.73%
CC1(C)N=C(N)N=C(N)N1c1cccc(C(=O)Nc2ccc(S(=O)(=O)F)cc2)c1	24.1% (active)
C=C(C)c1ccccc1 (tested in a mixture with another compound)	1.7%
O=[As](O)(O)c1ccc(Cc2ccc([As](=O)(O)O)cc2)cc1	-1.48%
CCSCCC(N)C(=O)O (configuration not stated)	-2.21%
Oc1cccc2cccnc12	-22.9% (active)
CN(C)CCCNc1c2c(nc3ccc(Cl)cc13)CCCC2	65.9% (active)
Cc1ccc(S(=O)(=O)OC2CN3CCC2CC3)cc1 (configuration not stated)	2.18%
NNc1nncn1N	-1.06%
NC(CCP(=O)(O)O)C(=O)O (configuration not stated)	5.51%
CCC(O)(C(=O)O)c1cc2n(c(=O)c1CO)Cc1cc3ccccc3nc1-2 (configuration not stated)	-3.09%
Nc1nc2c(ncn2C2OC(CO)C(O)C2O)c(=[SH+])[nH]1.O=[N+]([O-])c1ccc(O)[c]([Hg])c1 (configuration not stated)	5.92%
O=P(O)(O)c1ccccc1 (tested in a mixture with another compound)	-2.7%
c1cncc(CNCCN2CCNCC2)c1	-8.8%
O=C(CC(c1ccccc1)c1c(O)c2ccccc2oc1=O)c1ccccc1 (configuration not stated)	22.2% (active)
CC(=O)OC1CC2(C)C(=CC1C1SCCS1)CCC1C2CCC2(C)C(OC(C)=O)CCC12 (configuration not stated)	4.12%
CCC1C2Cc3ccc(O)cc3C1(CC)CCN2C (configuration not stated)	1.71%
O=[As](O)(O)c1ccc(NCc2ccccc2)cc1	-4.95%
